Test results from the supplement of paper PMC8728848.
The sample as a whole holds a higher share of the strongest signals than the screen did.

Tests used:
Assay in all cases: glycan array binding signal (z-score within array); higher = stronger binding
Conditions in all cases: glycan notation: IUPAC condensed, linker removed
[1] = molecular target: Fuc(a1-2)Gal(b1-3)GalNAc(b1-4)[Neu5Ac(a2-3)]Gal(b1-4)Glc
Procedure, shortened: (§1)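 The Consortium for Functional Glycomics database supplied 3228 glycan arrays, of which those lacking an available protein sequence were dropped. The binding signal, a within-array Z-score, was averaged across arrays of the same protein sequence and across linkers. Negative scores can be read as non-binding.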

[2] = molecular target: Fuc(a1-2)Gal(b1-3)GlcNAc6S
Procedure, shortened: as §1

[3] = molecular target: Fuc(a1-2)Gal(b1-3)[Fuc(a1-4)]GlcNAc(b1-2)Man(a1-3)[Fuc(a1-2)Gal(b1-3)[Fuc(a1-4)]GlcNAc(b1-2)Man(a1-3)]Man(b1-4)GlcNAc(b1-4)GlcNAc
Procedure, shortened: as §1

[4] = molecular target: Fuc(a1-2)Gal(b1-4)Glc6S
Procedure, shortened: as §1

[5] = molecular target: Fuc(a1-2)Gal(b1-4)GlcNAc(b1-2)[Fuc(a1-2)Gal(b1-4)GlcNAc(b1-4)]Man(a1-3)[Fuc(a1-2)Gal(b1-4)GlcNAc(b1-2)Man(a1-6)]Man(b1-4)GlcNAc(b1-4)GlcNAc
Procedure, shortened: as §1

[6] = molecular target: Fuc(a1-2)GlcNAc
Procedure, shortened: as §1

[7] = molecular target: Fuc(a1-2)[Gal(a1-3)]Gal(b1-3)GalNAc(b1-3)Gal(a1-4)Gal(b1-4)Glc
Procedure, shortened: as §1

[8] = molecular target: Fuc(a1-2)[Gal(a1-3)]Gal(b1-3)GlcNAc(b1-3)GalNAc
Procedure, shortened: as §1

[9] = molecular target: Fuc(a1-2)[Gal(a1-3)]Gal(b1-4)[Fuc(a1-3)]GlcNAc
Procedure, shortened: as §1

[10] = molecular target: Fuc(a1-2)[GalNAc(a1-3)]Gal(b1-4)[Fuc(a1-3)]GlcNAc(b1-3)GalNAc
Procedure, shortened: as §1

[11] = molecular target: Fuc(a1-2)[GalNAc(a1-4)]Gal(b1-4)GlcNAc
Procedure, shortened: as §1

[12] = molecular target: Fuc(a1-3)[Gal(b1-4)]GlcNAc(b1-3)Gal(b1-3)[Fuc(a1-4)]GlcNAc
Procedure, shortened: as §1

[13] = molecular target: Fuc(a1-3)[GalNAc(b1-4)]GlcNAc
Procedure, shortened: as §1

[14] = molecular target: Gal(a1-3)Gal(b1-3)Glc
Procedure, shortened: as §1

[15] = molecular target: Gal(a1-3)Gal(b1-4)GlcNAc(b1-2)Man(a1-3)[Gal(a1-3)Gal(b1-4)GlcNAc(b1-2)Man(a1-6)]Man(b1-4)GlcNAc(b1-4)GlcNAc
Procedure, shortened: as §1

[16] = molecular target: Gal(a1-3)GlcNAc
Procedure, shortened: as §1

[17] = molecular target: Gal(b1-3)GalNAc(a1-3)[Fuc(a1-2)]Gal(b1-4)Glc
Procedure, shortened: as §1

[18] = molecular target: Gal(b1-3)GalNAc(a1-3)[Fuc(a1-2)]Gal(b1-4)GlcNAc
Procedure, shortened: as §1

[19] = molecular target: Gal(b1-3)GlcNAc(a1-6)Gal(b1-4)GlcNAc
Procedure, shortened: as §1

[20] = molecular target: Gal(b1-3)GlcNAc(b1-3)Gal(b1-4)GlcNAc
Procedure, shortened: as §1

[21] = molecular target: Gal(b1-3)[Neu5Ac(a2-6)]GlcNAc(b1-4)Gal(b1-4)Glc
Procedure, shortened: as §1

[22] = molecular target: Gal(b1-4)GlcNAc
Procedure, shortened: as §1

[23] = molecular target: Gal(b1-4)GlcNAc(b1-2)[Gal(b1-4)GlcNAc(b1-4)]Man(a1-3)[Gal(b1-4)GlcNAc(b1-2)[Gal(b1-4)GlcNAc(b1-6)]Man(a1-6)]Man(b1-4)GlcNAc(b1-4)GlcNAc
Procedure, shortened: as §1

[24] = molecular target: Gal(b1-4)GlcNAc(b1-2)[Gal(b1-4)GlcNAc(b1-6)]Man(a1-6)[Gal(b1-4)GlcNAc(b1-2)Man(a1-3)]Man(b1-4)GlcNAc(b1-4)[Fuc(a1-6)]GlcNAc
Procedure, shortened: as §1

[25] = molecular target: Gal(b1-4)GlcNAc(b1-2)[Gal(b1-4)GlcNAc(b1-6)]Man(a1-6)[GlcNAc(b1-4)][Gal(b1-4)GlcNAc(b1-2)Man(a1-3)]Man(b1-4)GlcNAc(b1-4)GlcNAc
Procedure, shortened: as §1

[26] = molecular target: Gal3S(b1-4)[Fuc(a1-3)]Glc6S
Procedure, shortened: as §1

[27] = molecular target: GalNAc(b1-3)Gal(a1-4)Gal(b1-4)GlcNAc(b1-3)Gal(b1-4)Glc
Procedure, shortened: as §1

[28] = molecular target: GalNAc3S(b1-4)[Fuc(a1-3)]GlcNAc
Procedure, shortened: as §1

[29] = molecular target: GalNAc4S6S(b1-4)GlcNAc
Procedure, shortened: as §1

[30] = molecular target: Glc(a1-6)Glc(a1-6)Glc(a1-6)Glc
Procedure, shortened: as §1

B1: XL-35 (Xenopus laevis) (protein)
chain: MLVHILLLLVTGGLSQSCDPVVIVASKNMVKQLDCDKFRNCKEIKDSNEEAQDGIYTLTSPDGISYQTFCDMTTNGGGWTLVASVHENNMAGKCTIGDRWSSQQGNRADYPEGDGNWANYNTFGSAGGATSDDYKNPGYYDIEAYNLGVWHVPNKTPLSVWRNSSLQRYRTTDGILFKHGGNLFSLYRIYPVKYGIGSCSKDSGPTVPVVYDLGSANLTASFYSPGFRSQFTPGYIQFRPINTEKAALALCPGMKMESCNVEHVCIGGGGYFPEADPRQCGDFAAYDFNGYGTKKFNSAGIEITEAAVLLFYL
glycan array binding signal (z-score) [1]: -0.108
glycan array binding signal (z-score) [2]: -0.184
glycan array binding signal (z-score) [3]: -0.215
glycan array binding signal (z-score) [4]: 0.014
glycan array binding signal (z-score) [5]: 0.358
glycan array binding signal (z-score) [6]: -0.021
glycan array binding signal (z-score) [7]: -0.322
glycan array binding signal (z-score) [8]: -0.477
glycan array binding signal (z-score) [9]: -0.202
glycan array binding signal (z-score) [10]: 20.3
glycan array binding signal (z-score) [11]: -0.131
glycan array binding signal (z-score) [12]: -0.053
glycan array binding signal (z-score) [13]: 6.12
glycan array binding signal (z-score) [14]: 2.36
glycan array binding signal (z-score) [15]: 0.152
glycan array binding signal (z-score) [16]: 15.9
glycan array binding signal (z-score) [17]: -0.227
glycan array binding signal (z-score) [18]: -0.337
glycan array binding signal (z-score) [19]: -0.171
glycan array binding signal (z-score) [20]: -0.474
glycan array binding signal (z-score) [21]: 0.794
glycan array binding signal (z-score) [22]: -0.066
glycan array binding signal (z-score) [23]: 0.777
glycan array binding signal (z-score) [24]: 0.078
glycan array binding signal (z-score) [25]: -0.452
glycan array binding signal (z-score) [26]: 0.818
glycan array binding signal (z-score) [27]: -0.027
glycan array binding signal (z-score) [28]: -0.078
glycan array binding signal (z-score) [29]: 0.078
glycan array binding signal (z-score) [30]: 0.158
